Bioassay records (PubChem)
Only some compounds are listed: those with a hit (about 19% of all), similar ones and a draw of the others.
Shiga inhibitor: Shiga toxin inhibition; Vero cells, Shiga toxin protein synthesis inhibition reporter; inhibition, % at 38.7 µM; AID 2315; 290,000 tested, 9.2% active; in the data active = inhibition mostly above about 28%, no sharp cut-off; inactive = mostly below about 43%; note: 0% is about no effect
Pf growth 48h: P. falciparum growth inhibition at 48 hours (one generation); P. falciparum luciferase growth in erythrocytes, 48 h; Potency, µM (series often up to 28.7 µM), inactives show top-dose activity change, negative = inhibition, actives largely listed as inhibitors; 310,000 tested, 5.9% active; AID 504832; note: potency is the fitted concentration of half-maximal effect; % is set by controls: 0 for no effect and ±100 for the full control effect
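A one-generation exposure of luciferase-tagged malaria parasites in RPMI 1640/Albumax erythrocyte culture, 37 C and 5% CO2. Inhibition is inferred from decreased luminescence after adding detection reagent.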
Marburg entry inh: blocks Marburg virus binding to or entry into cells; Marburg virus pseudotyped entry inhibition, cell reporter; Potency, µM (top dose mostly 37.8 µM), for inactives: at the top dose activity change, negative = inhibition, most hits filed as inhibitors; AID 540276; 300,000 tested, 1.8% active; calls by dose curve; tested in HEK293 cells; note: potency is the fitted concentration of half-maximal effect; % is set by controls: 0 for no effect and ±100 for the full control effect
CHX counter: counter-screen for Shiga toxin inhibitors: cycloheximide protein synthesis inhibition; max response, %; cell reporter, cycloheximide protein synthesis inhibition counterscreen; 300,000 tested, 12% active; AID 2314; in the data active = max response mostly above about 13%, no sharp cut-off; inactive = mostly below about 14%; note: read at 38.3 µM for the half of the compounds with a filed dose; 0% is about no effect
Pf growth 96h: P. falciparum growth inhibition at 96 hour, primary screen for plastid delayed-death inhibitors | P. falciparum luciferase reporter growth, 96 h | Potency, µM (top dose mostly 28.7 µM), without a hit: at the top dose activity change, negative = inhibition, most hits filed as inhibitors | 320,000 tested, 6.9% active; note: potency is the fitted concentration of half-maximal effect; % is set by controls: 0 for no effect and ±100 for the full control effect
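Readout is luminescence from an integrated firefly luciferase in P. falciparum. Red cells, 2% hematocrit and 0.05% parasitemia final, were cultured with compound through two parasite generations (96 hours) at 37 C, 5% CO2.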
Lassa entry inh: blocks Lassa virus binding to or entry into cells. 300,000 tested, 1.2% active. Potency, µM (series often up to 37.9 µM), inactives show at the top dose activity change, negative = inhibition, most hits filed as inhibitors. Lassa virus pseudotype entry inhibition, cell reporter. AID 540256; calls by dose curve; tested in HEK293 cells; note: potency is the fitted concentration of half-maximal effect; % is set by controls: 0 for no effect and ±100 for the full control effect; nearly all actives have a fitted effect of over 50% in size
An asterisk follows results filed as active; ? = inconclusive; . = not tested or not shown; [ ] = another dose, or the depositor's remark. Unless noted, calls come from the whole dose curve; as a rule, active = well fitted inhibition curve with a large enough effect; inconclusive = small, poorly fitted or top-dose-only effect, or another doubt; inactive = no such curve, though single readings can be large or run the other way.

SMILES	Shiga inhibitor	Pf growth 48h	Marburg entry inh	CHX counter	Pf growth 96h	Lassa entry inh
Cc1cc(C)c(C#N)c(N2CCOCC2)n1	7	15%	-7%	3	?	6%
Cc1nc(C)n(CC(O)COc2ccc3ccccc3c2)n1 (stereo not given)	23	1%	-12%	10	5%	-8%
CSc1ccccc1OCc1cc(C(=O)N[C@H]2CCCCNC2=O)no1	128*	?	21%	57*	?	?
CN1N=C2c3ccccc3CCC2C1c1ccc(C(F)(F)F)cc1 (stereo not given)	27	?	.	2	3%	.
CC1CCN(CCCCOc2ccccc2-c2ccccc2)CC1	8	10µM*	2.3µM*	-4	82%	2.1µM*
CN1CCN(C(=O)Cn2c(-c3cccs3)cc3cc(Cl)ccc32)CC1	.	.	.	.	.	6%[46.1 µM]
CC(C)CC1NC(=S)N(Cc2ccccc2)C1=O (stereo not given)	21	?	?	-3	9.3µM*	-2%
Oc1ccc(Cl)c2cccnc12	.	13µM*	-17%	.	12µM*	-17%
Cc1cc(Br)ccc1NC(=O)C(Cc1ccccc1)NS(=O)(=O)c1ccc(Br)s1 (stereo not given)	.	.	3%[46.1 µM]	.	.	-1%[46.1 µM]
CSc1ccccc1OCc1cc(C(=O)NC2CCc3ccccc32)no1 (stereo not given)	9	-17%	.	9	19%	.
Cc1nc(CNC(=O)c2cc(COc3ccc(F)cc3Cl)on2)cs1	10	37%	?	8	?	?
CCn1c(SCC(=O)Nc2ccccc2N2CCOCC2)nnc1-c1ccccc1O	-8	?	?	-3	?	-5%
COc1ccc(C2Nc3ccccc3C(=O)N2NS(=O)(=O)c2ccc(C)cc2)cc1 (stereo not given)	1	-3%	?	3	-23%	?
Cc1ccc(N=Cc2c(C)[nH]n(-c3nc4ccccc4[nH]3)c2=O)cc1	1	-29%	?	5	4%	?
Fc1ccc(/C=N/NC(=S)NCCc2ccccc2)cc1F	6	7%	-7%[46.1 µM]	-2	-1%	1%
CC(C)(C)c1cc(NC(=O)c2cccnc2)no1	79	37%	3%	31*	-25%	?
CCOC(=O)CSc1ncnc2c1cnn2-c1ccccc1	31	12%	-5%	-3	14%	0%
COc1ccc(NC(=S)N(CCN(C)C)C(C)c2ccco2)cc1Cl (stereo not given)	-5	-13%	?	-2	10µM*	0%
COC(=O)N/N=C/c1c(C)nn(-c2cccc(Cl)c2)c1Cl	55*	6%	-11%	49*	?	-19%
COc1ccc(Nc2nc(N3CCOCC3)nc(N3CCOCC3)n2)cc1	-15	0%	.	-1	-21%	.
O=C1NC(=O)N(c2ccccc2)C(=O)/C1=C/C=C/c1ccco1	57*	21%	.	36*	22%	.
COc1cccc(C(=O)Nc2cc(C(=O)NCc3ccc(C)cc3)ccc2N2CCC3(CC2)CC(c2cccc(Br)c2)=NO3)c1	.	10µM*	.	.	-6%	.
O=C(Nc1ccc2[nH]ncc2c1)c1ccc(F)cc1	55*	226%	?	19*	13%	-23%[46.1 µM]
N#CC(C#N)=C(C#N)c1ccc(Nc2ccccc2)cc1	.	13%	8%[46.1 µM]	-1	12µM*	25%[46.1 µM]
COc1ccc(C2NC(C(=O)O)Cc3c2[nH]c2ccccc32)cc1CN1CCN(c2ccc(F)cc2)CC1 (stereo not given)	-3	10µM*	-2%	-3	?	.
SMILES	Shiga inhibitor	Pf growth 48h	Marburg entry inh	CHX counter	Pf growth 96h	Lassa entry inh
COC(=O)c1cccc(-n2nnnc2SCC(=O)Nc2nc3c(s2)CCCC3)c1	1	-10%	0%	-3	?	0%
O=C(O)c1cccc(CN2C(=O)SC(Nc3cccc4ccccc34)C2=O)c1 (stereo not given)	22	8%	-8%	3	14%	-1%
O=C1CSC(c2cccnc2)N1Cc1ccc(Cl)cc1 (stereo not given)	-16	0%	-8%[46.1 µM]	-3	20%	27%[46.1 µM]
O=C(NCCc1ccco1)C(=O)NCC1OCCCN1S(=O)(=O)c1ccccc1 (stereo not given)	-8	?	?	0	?	0%
CCOc1ccccc1Oc1nc(C)nc2c1oc1ccccc12	.	.	.	.	.	-17%[46.1 µM]
CCn1nc2cc(C(=O)NCCc3cccs3)ccc2c1OC	75*	183%	.	40*	-12%	.
CC1(C)CC(=O)C=C(Nc2ccc3c(c2)CCC3)C1	8	4%	.	5	39%	.
COc1ccccc1/C=C/C(=O)c1cc(Br)ccc1OC(=O)c1ccco1	.	.	?	.	.	-6%
O=C(c1ccc2oc(Cc3ccc(Cl)cc3)nc2c1)N1CCCCC1CCO (stereo not given)	13	-16%	-23%	17	?	1%
CCN1CCc2c(OCC(=O)Nc3cccc(C)c3)cccc2C1=O	14	-16%	18%[46.1 µM]	-6	?	-9%
O=C(/C=C/c1ccco1)Nc1ccc(CN2CCOCC2)cc1	46*	226%	.	41*	169%	.
Cc1cc(Cl)ccc1OCC(=O)N1C(C)CCCC1C (stereo not given)	73*	14%	-1%	20*	111%	15%
Cc1c(C(=O)N/N=C/c2cccc(O)c2)nnn1-c1nonc1N	1	?	.	12	13µM*	.
CC(NCC1(N2CCOCC2)CCCCC1)C(=O)Nc1ccc(Cl)cc1Cl (stereo not given)	-4	?	0%[46.1 µM]	14	9.3µM*	12%[46.1 µM]
O=C(CCc1nnc(C2CCCCC2)o1)N1CCN(c2ccccc2F)CC1	89*	62%	.	71*	?	.
c1ccc(Nc2nc(N3CCOCC3)nc(N3CCOCC3)n2)cc1	2	?	?	-1	-13%	-14%
COc1ccc(Cc2nc3ccc(C(=O)NCCCSC)cc3o2)cc1OC	39*	-15%	.	45*	2.9µM*	.
O=C(O)COc1cccc(/C=C2/SC(=S)N(Cc3ccccc3)C2=O)c1	-1	3%	-18%	-2	?	10%
COC(=O)COc1ccc(NC(=O)C(c2ccccc2)c2ccccc2)cc1	-4	31%	.	-4	?	.
O=C(/C=C/c1ccc(Cl)c(Cl)c1)N1CCOCC1	104*	13%	?	24*	?	18%[46.1 µM]
COc1ccc(Br)cc1/C=C/C(=O)NC(=S)Nc1ccc(CN2CCOCC2)cc1	-10	?	.	-3	?	.
O=C(NN=C1CCCCCC1)NC1CCCCC1	51*	1%	23%	30*	?	3%
COc1ccc(C2=NN(C(=O)CN3CCCC3)C(c3ccc(OC)cc3)C2)cc1 (stereo not given)	22	?	?	8	?	21%
CCOc1ccc2nc(NC(=O)CN3CCN(CC)CC3)sc2c1	17	-2%	.	12	-24%	.
